The source of these data is PubChem BioAssay (NCI).

The panel holds about 83,000 compounds, 20% with a hit somewhere; the sample as a whole holds those more often.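 Growth was measured after 48 h exposure to one concentration of compound in 96-well plates. Values under 10 count as active.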 A number with no mark means an inactive call. Activity calls are given as the source filed them.

The test deals with SNB-75 CNS. Nature of the test: NCI-60 one-dose screen, 48 h (100 = growth as untreated, 0 = no growth, -100 = all killed). The settings on record: 10 µM. As for the experimental part: Growth inhibition of the SNB-75 human tumor cell line is measured as a screen for anti-cancer activity. Cells are grown in 96 well plates and exposed to the test compound for 48 hours. Compounds are tested at a single concentration, which is 10^-5 M for most compounds. The reported endpoint is percent growth (GI% or GIPRCNT), where numbers from 0 - 100% represent growth inhibition, and numbers from -100% - 0 represent cell death. For example, a value of 40 represents 60% growth inhibition. A value of 0 means no net growth occurred over the course of the experiment. A value of -40 indicates 40% of cells at the beginning of the experiment died by the end of the experiment. A value of -100 means all cells are dead at the end of the experiment.
NCI-60 Human Tumor Cell Lines Screen was performed using the standard one-dose NCI protocol, which is described in more detail at https://dtp.cancer.gov/discovery_development/nci-60/default.htm.
Compounds with GIPRCNT values below 10 were considered active. Activity score was based on GIPRCNT using the following formula: […]
Score is 0 for GIPRCNT values of 100 or above, 50 for GIPRCNT values of 0, and 100 for GIPRCNT values of -100.
As for `Cc1cccc(/C=N/Nc2cc(C)c3cccc(C)c3n2)n1`, the growth was 119%.

For the compound `CC(C)(C)OC(=O)NCCc1ccc(N=C=S)cc1`, the growth was 42.4%. With `Cn1ncc2c(Sc3ccc(Cl)cc3)ncnc21`, the growth is 86.7%. For the compound `NNc1cccc(/C=C/c2ccccc2)cc1=O`, the growth was 81.3%. On to `O=C1CCCCC1(c1ccccc1)c1ccccc1`, for which the growth is 88.8%. For the compound `CCc1cnc(=S)n(-c2ccccc2)c1`, the growth was 117%. In the case of `CNc1ccc(Br)c2c1C(=O)c1ccccc1C2=O`, the growth is 96.7%. Take `O=C(CSc1nc2ccccc2[nH]1)Nc1ccc(-c2nc3ccccc3s2)c(Cl)c1`: the growth was -28.5% (active).

On to `COc1cc2c(cc1OCCCN1CCN(CCCn3c4ccccc4c4ccccc43)CC1)N=C[C@@H]1CCCN1C2=O`, for which the growth is -98.9% (active). On to `COc1cc2c(cc1OCCCCCn1c3ccccc3c3ccccc31)N=C[C@@H]1CCCN1C2=O`, for which the growth is -11.3% (active). As for `CN1CCN(Cc2ccc(NC(=O)c3nc4ccc5[nH]ncc5c4c4c3CCC4)cc2C(F)(F)F)CC1`, the growth is 96.3%. For the compound `Nc1nc(=O)c2ccccc2s1`, the growth was 94.1%. With `Cn1c2ccc(Br)cc2c2c3c(c4c5ccccc5[nH]c4c21)C(=O)N(O)C3=O` the figure was -86.9% (active); with `CCCN=C1NC(=O)/C(=C/c2nc(-c3ccc(OC)cc3)n3ccccc23)S1`, 96.5%; with `COc1ccc(-c2c(N)n[nH]c2-c2cc(OC)c3c(c2)OCCO3)cc1`, 57.4%. For the compound `O=C(/C=C\c1cccc([N+](=O)[O-])c1)/C=C/c1cccc([N+](=O)[O-])c1`, the growth was 94.3%. `NC(=N\N=C/c1ccc(O)cc1)/C(N)=N\N=C/c1ccc(O)cc1`: the growth was 94.4%.

With `COc1ccc2c(c1)cn1c3ccc(OC)cc3[nH]c(=O)c21`, the growth was 59.1%. As for `C=C[C@@H]1C[C@@H]2Cc3cc(F)ccc3N1O2`, the growth was 99.7%. Regarding `Fc1ccc(Nc2ncnc3ccc(-c4cnc5[nH]ccc5c4)cc23)cc1Cl`, the growth was -65.2% (active).

Take `COc1ccc(-c2c(-c3cc(OC)c4c(c3)OCO4)noc2N)cc1`: the growth was 25.9%. With `CC(=O)Nc1ccc(S(=O)(=O)n2ccc(-c3ccc4c(c3)CCC(C)(C)O4)n2)cc1`, the growth was 81.4%. Consider `COc1ccc(C(=O)n2nc(/C=C/c3ccc(O)c(OC)c3)cc2/C=C/c2ccc(O)c(OC)c2)cc1`, for which the growth was -16% (active). For the compound `C=C1C(=O)O[C@H]2[C@H]1CC/C(COC(=O)NCc1ccccc1OC)=C\CC[C@@]1(C)O[C@@H]21`, the growth is 77.4%. In the case of `CN1C=CN(Cc2ccc(-c3ccccn3)nc2)[CH-]1.CN1C=CN(Cc2ccc(-c3ccccn3)nc2)[CH-]1.[Au+3]`, the growth is 72.6%.

`O=C1C2(c3ccccc3)C(c3ccccc3)=C(c3ccccc3)C1(c1ccccc1)C1CC=CC12` (stereo not given): the growth was 83.4%. For the compound `COc1ccc(-c2cnnn2-c2nonc2-n2cccc2)cc1OC`, the growth was 51.3%. To `O=c1ccn(-c2ncnc3nc[nH]c23)cc1` belongs 80.6%; to `O=C(CCl)N(C1CCCCC1)C1CCCCC1`, 95.7%. On to `COc1ccc2[nH]c(C(=O)OCc3ccc4c(Cl)cc(Cl)c(O)c4n3)cc2c1`, for which the growth is -32.4% (active). Consider `C=C[C@@H]1C[C@@H]2Cc3cc(Cl)ccc3N1O2`, for which the growth is 93.3%.

Take `CC(C)(C)OC(=O)NC(CSCc1ccccc1)C(=O)ON1C(=O)CCC1=O` (stereo not given): the growth is 105%. With `C=C(C)[C@@H]1C[C@@H]2Cc3cc(Cl)ccc3N1O2` the figure was 99.2%. As for `O=c1[nH]c(Nc2ccc(S(=O)(=O)O)cc2)nc2nc(Nc3ccc(NC(=S)Nc4ccccc4)cc3)nc(-c3ccc(O)cc3O)c12`, the growth is 96.3%. To `Nc1nc(-c2ccccc2)c(CCCOc2ccc(NC(=O)CBr)cc2)c(=O)[nH]1` belongs 94.3%; to `Cc1ccc2nc(Cl)cc(=O)n2c1`, 115%. As for `S=C1CC(=S)NC(=S)N1`, the growth is 92.5%. As to `CCCCCCCCCCCCCCCCNC(=O)OC(C)C`, the growth was 64%. For the compound `COc1ccc(NC(=O)CSc2nc(-c3ccc(OC)c(OC)c3)cc(-c3cc(OC)c(OC)c(OC)c3)n2)cc1`, the growth is 76%. To `C=C(C)[C@@H]1CC[C@]2(C(=O)N3CCNCC3)CC[C@]3(C)[C@H](CC[C@@H]4[C@@]5(C)C/C(=C/c6ccncc6)C(=O)C(C)(C)[C@@H]5CC[C@]43C)[C@@H]12` belongs 96.4%.
